# Screening data: PubChem, The Scripps Research Institute Molecular Screening Center
# Sampled rows, rich in hits. Any-hit rate of the full collection: about 3.4%.
# MITF inh – inhibitors of human MITF | 650,000 tested, 0.91% active | AID 1259374 | inhibition, % at 2.6 µM | AlphaScreen MITF homodimerization, bead proximity signal | O75030; in the data active = inhibition above about 50%;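 also: 0% = vehicle wells with protein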
# Target sequence (O75030 whole entry, looked up): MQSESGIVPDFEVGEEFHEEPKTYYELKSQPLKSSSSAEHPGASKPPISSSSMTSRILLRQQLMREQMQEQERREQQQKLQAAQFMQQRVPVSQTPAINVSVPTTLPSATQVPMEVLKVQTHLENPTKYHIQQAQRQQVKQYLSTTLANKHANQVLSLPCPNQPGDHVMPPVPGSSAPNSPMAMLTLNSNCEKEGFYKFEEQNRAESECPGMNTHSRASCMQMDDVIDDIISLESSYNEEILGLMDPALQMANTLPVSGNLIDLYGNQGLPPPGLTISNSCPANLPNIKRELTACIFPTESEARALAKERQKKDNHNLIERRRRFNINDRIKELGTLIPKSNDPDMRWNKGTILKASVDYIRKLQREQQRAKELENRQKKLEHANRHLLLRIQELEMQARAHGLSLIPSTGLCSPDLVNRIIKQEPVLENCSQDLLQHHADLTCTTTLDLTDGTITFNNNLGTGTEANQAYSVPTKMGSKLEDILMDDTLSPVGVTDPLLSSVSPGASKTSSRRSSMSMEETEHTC
# FBW7 activator – activators of human E3 ligase FBW7; Q969H0; AlphaScreen FBW7–phospho-cyclin E peptide binding, activator screen; normalized activity (activation), % at 26.1 µM; 650,000 tested, 0.13% active; AID 1259310; in the data active = normalized activity above about 1.9%;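 also: purified mutant Fbw7 with reduced substrate affinity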
# TEAD-YAP inh – TEAD-YAP interaction inhibition | HEK-TIYL cells, TEAD-Gal4/YAP UAS-luciferase luminescence | inhibition, % at 9.12 µM | 640,000 tested, 1.4% active; in the data active = inhibition above about 32%;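 also: 0% = median of test compound wells and 100% = reference inhibitor wells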
# GPR151 activ – human GPR151 activation; Q8TDV0; PathHunter beta-arrestin GPR151 cells, luminescence; activation, % at 11.2 µM; 650,000 tested, 1% active; in the data active = activation above about 4.9%;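 also: 0% = median of compound wells and 100% = cells with positive control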
# GPR151 conf act – confirmation of human GPR151 activators; shares compounds with GPR151 activ; GPR151 PathHunter beta-arrestin cells, luminescence, 90 min; % of EA-reagent control over plate median; activation, % at 11.2 µM; 6,700 tested, under 10 active;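 active = mean percent activation across replicates above the confirmation screen cutoff of 4.91%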
# GPR119 counter – counter-screen for GPR151 activators: effect on human GPR119; activation, % at 11.2 µM; shares compounds with GPR151 activ; GPR119 PathHunter beta-arrestin cells, luminescence, 90 min; 0 = compound-well median, 100 = enzyme-acceptor control; 6,700 tested, 0.3% active;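 active = mean percent activation in the counterscreen above 29.09%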;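 also: counterscreen on off-target GPR119 to flag nonselective hits from the GPR151 activator screen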
# Numbers without * were called inactive; / = not tested or not shown.
SMILES,MITF inh,FBW7 activator,TEAD-YAP inh,GPR151 activ,GPR151 conf act,GPR119 counter
CC(C)Oc1ccccc1C(=O)N/N=C/c1ccc2c(c1)OCO2,3,0,-32,-2,/,/
O=C1c2cccc3cccc(c23)C(=O)N1CCc1ccc(S(=O)(=O)N2CCCCC2)cc1,10,0,-3,1,/,/
CCC(=O)Oc1ccc2c(=O)c(Oc3cc(C)cc(C)c3)coc2c1,4,0,11,-1,/,/
CCOC(=O)N1CCN(C(=O)Cn2cc(NC(=O)Cc3ccccc3OC)cn2)CC1,2,0,-1,9.1*,1,21
CCC(CC)C(=O)Nc1c2c(nn1-c1ccc(OC)cc1)CS(=O)(=O)C2,-4,0,-2,7.4*,-1,8
CN1CCN(c2ccnc3c(-c4ccc(CO)cc4)cnn23)CC1,-5,0,-58,1,/,/
CCn1nc(-c2ccc(C(F)(F)F)cc2)nc2c(=O)n(C)c(=O)nc1-2,15,0,-2,-8,/,/
Cc1cccc(CN2C(=O)C3CCCN3c3ccc(C#N)cc32)c1 (stereo unspecified),0,0,-5,9.4*,0,-7
O=C(c1ccc(Cl)cc1)c1cc(NC(=O)c2cc(Cl)cc(I)c2O)ccc1Cl,2,0,9,3,/,/
CCOC(=O)c1ccc2nc(NC(=O)C34CC5CC(CC(C5)C3)C4)sc2c1,8,1,1,0,/,/
CCCc1cc(C(=O)Nc2sc(C)c(CC)c2C(N)=O)cs1,23,1,-28,9.1*,0,5
C/C=C/c1ccc(OCCCCN2CC(C)OC(C)C2)c(OC)c1 (stereo unspecified),32,0,-10,1,/,/
O=c1[nH]cc(N=Cc2ccc([N+](=O)[O-])cc2)c(=O)[nH]1,-2,0,-9,6.5*,-1,-1
COc1cc(/C=N/NC(=O)c2ccccn2)ccc1OC(C)=O,6,0,-51,-2,/,/
CCOC(=O)N1CCN(c2nc(C)nc3sc(C)c(C)c23)CC1,10,0,12,0,/,/
COc1cc2nc(Oc3ccccc3)nc(Nc3ccc(NC(C)=O)cc3)c2cc1OC,14,0,23,7.4*,0,0
Cc1ccccc1C(=O)NC(C)c1nnc2n1CCN(Cc1ccccc1F)CC2 (stereo unspecified),6,0,3,-1,/,/
CN(CCC#N)c1ncnc2c1oc1ccccc12,-7,0,-9,10*,0,4
O=C(CN1C(=O)COc2ccc(Cl)cc21)Nc1ccc([N+](=O)[O-])cc1,-3,0,14,7.6*,1,-2
CN(C)/N=C/c1ccc(OC(=O)c2ccccn2)cc1,43,0,-5,-2,/,/
CCN(CC)CCCN(C)C(=O)Cc1nc(-c2ccc(OC)cc2)no1,4,0,-5,5.0*,0,0
O=C(Nc1nc2ccccc2[nH]1)c1ccc(Br)cc1,21,0,25,8.0*,-4,-18
O=C(CCCC1=NS(=O)(=O)c2ccccc2N1)OCc1ccc(F)cc1,-11,0,-2,1,/,/
OCCNc1nc(-c2ccccc2)nc2c1ncn2-c1ccccc1,15,1,12,0,/,/
COc1ccc(Nc2nc(Nc3ccc(C)cc3)nc(Sc3ccc(C)cc3)n2)cc1,21,1,6,1,/,/
SMILES,MITF inh,FBW7 activator,TEAD-YAP inh,GPR151 activ,GPR151 conf act,GPR119 counter
COc1ccc(CCS(=O)(=O)Nc2ccc3c(c2)N(C(=O)C2CCCO2)CC3)cc1 (stereo unspecified),25,0,4,5.8*,-1,-16
COc1ccc(NC(=O)CC2C(=O)N(c3ccc(Cl)cc3)C(=S)N2CCCN2CCOCC2)cc1 (stereo unspecified),11,0,1,5.0*,0,19
O=C(NCc1cccc(Cl)c1)NCc1noc2ccccc12,-12,0,-21,6.5*,0,2
c1coc(CN2CCN(Cc3ccncc3)CC2)c1,35,0,-12,1,/,/
Cc1c(NC(=S)NC(=O)c2oc3ccccc3c2C)cccc1-c1nc2ccccc2s1,-2,0,-9,10*,1,18
COC(=O)c1c(NC(=O)CCCCC(=O)Nc2sc3c(c2C(=O)OC)CCC3)sc2c1CCC2,7,0,8,-2,/,/
